Compounds without any hit were thinned out: in the full panel of roughly 83,000, 20% have a hit.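 Plates (96-well) were seeded with cells, treated with compound at one concentration, and incubated for 48 hours before percent growth was determined.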 A number with no mark means an inactive call. Calls of active or inactive are those of the source. How the source made its calls: active means growth percent below 10; inactive means the rest.
Each molecule was assayed on SR leukemia (assay: NCI-60 one-dose screen, 48 h (100 = growth as untreated, 0 = no growth, -100 = all killed)). Conditions: 10 µM unless noted.
With `C=C1C(=O)O[C@@H]2C[C@@H](C)[C@H](OC)CC(=O)[C@](C)(OC(C)=O)C[C@H](OC(=O)/C(C)=C\C)[C@@H]12` the growth was 1.2% (active). For `O=C1[C@H]2Cc3c([nH]c4ccccc34)[C@@H](c3ccc(Cl)cc3)N2C(=O)CN1C1CCN(Cc2c(Cl)cccc2Cl)CC1`, the growth was 29.8%. Molecule `COc1ccc(Cn2cc3c(c2-c2ccccc2)CCCc2cnoc2-3)cc1` has a growth of 21.1%. In the case of `COc1ccc(-c2oc3cc(O)cc(O)c3c(=O)c2OC)cc1O`, the growth is reported as 11%. In the case of `N/C(=N\OC(=O)CSc1nc2ccccc2s1)c1ccc2ccccc2c1`, the growth is reported as 117%. For `CCOC(=O)C1=C(C)Nc2nc3ccccc3n2C1c1ccccc1` (stereo unspecified), the growth was 68.9%. Molecule `CS(=O)(=O)c1ccc(-c2nn(-c3ccccc3)cc2/C=N/NC(=O)c2ccncc2)cc1` has a growth of 87%. Molecule `Cc1cc(O)c2c(c1)C(=O)C(c1c(C)cc3c(c1O)C(=O)C=CC3=O)=CC2=O` has a growth of 11.1%. Molecule `N#Cc1c(NC(=O)c2ccccc2C(F)(F)F)sc2c1CCC(=O)C2` has a growth of 20.8%. For `CCOC(=O)C1=C(C)N=C2Sc3ccccc3N2C1c1ccccc1` (stereo unspecified), the growth was 83.8%. For `CN(C)c1ncc(/C=C2\SC(=S)N(Cc3ccccc3Cl)C2=O)s1`, the growth was 87.8%. With `CCN1C(=O)N(CC)C2SC(N/N=C/c3ccc(OC)cc3)=NC21` (stereo unspecified) the growth was 19.3%. For `O=C1[C@@H]2Cc3c([nH]c4ccccc34)[C@H](c3c(Cl)cccc3Cl)N2C(=O)CN1C1CCN(Cc2c(F)cccc2F)CC1`, the growth was 35.4%. With `CC1OC(O[C@@H]2[C@H](O)C(CO)OC(O[C@H]3COC(O[C@H]4CC[C@]5(C)[C@H]6CC[C@]78OC[C@@]9(CC[C@](C)(C=O)C[C@H]97)C(=O)C[C@@]8(C)[C@]6(C)CC[C@H]5C4(C)C)[C@@H](O)[C@@H]3O)[C@H]2OC2OC[C@@H](O)[C@@H](O)[C@@H]2O)[C@@H](O)[C@@H](O)[C@H]1O` (stereo partly specified) the growth was 8.86% (active). Molecule `CC(=O)NC(C)(C)C(=O)N1CCC[C@H]1C(=O)NC(C)(C)C(=O)N[C@@H](C)C(=O)NC(C)(C)C(=O)NC(C)(C)C(=O)N[C@@H](CCC(N)=O)C(=O)NC(C)(C)C(=O)N[C@H](C(=O)NC(C)(C)C(=O)NCC(=O)N[C@@H](CC(C)C)C(=O)NC(C)(C)C(=O)N1CCC[C@H]1C(=O)N[C@H](C(=O)NC(C)(C)C(=O)NC(C)(C)C(=O)N[C@@H](CCC(N)=O)C(=O)N[C@@H](CCC(N)=O)C(=O)N[C@H](CO)Cc1ccccc1)C(C)C)C(C)C` has a growth of 30.2% [4.25 µM]. Molecule `CC1(C)CC[C@]2(C(=O)O)CC[C@]3(C)C(=CCC4[C@@]5(C)C[C@@H](O)[C@@H]6OC(c7cccc([N+](=O)[O-])c7)OC[C@@]6(C)C5CC[C@]43C)C2C1` (stereo partly specified) has a growth of 72.7%. `Oc1ccccc1-c1nnc(SCc2ccc(O)c3ncccc23)n1-c1ccccc1` gave a growth of 25.2%. `O=c1c2c(O)cccc2oc2c3c(cc(O)c12)O[C@H]1OC=C[C@@H]31` showed a growth of 42.6%. For `O=C(CN1C(=O)S/C(=C\c2ccccc2)C1=O)Nc1ccc(C(=O)/C=C/c2cc3ccccc3nc2Cl)cc1`, the growth was 42.4%. Molecule `O=C(/C=C/c1cccc(O)c1)c1ccc(O)cc1` has a growth of 13%. Molecule `ClC(Cl)c1nc(-c2cccs2)n2nc(-c3ccccc3)cc2n1` has a growth of 58.1%. `CC1OC(O[C@@H]2C(O)C(CO)OC(O[C@H]3COC(O[C@H]4CC[C@]5(C)[C@H]6CC[C@]78OC[C@@]9(CC[C@](C)(C=O)C[C@H]97)[C@H](O)C[C@@]8(C)[C@]6(C)CC[C@H]5C4(C)C)[C@@H](OC4OC(CO)[C@@H](O)[C@@H](O)[C@@H]4O)[C@@H]3O)[C@H]2OC2OC[C@@H](O)[C@@H](O)[C@@H]2O)[C@@H](O)[C@@H](O)[C@H]1O` (stereo partly specified) was tested, and the growth was -18.3% (active). For `O=C(CCCCCCN1CC(=O)N2[C@@H](c3cc(F)cc(F)c3)c3[nH]c4ccccc4c3C[C@H]2C1=O)NO`, the growth was 26%. Molecule `N=c1c2cc(-c3ccccc3)oc2ncn1/N=C/c1ccccc1` has a growth of 16.4%. `COc1cc(CNC(=O)/C=C/c2ccccc2)ccc1OCC(=O)NO` was tested, and the growth was 97%. For `C=C(C)[C@@H]1CC[C@]2(COS(C)(=O)=O)CC[C@]3(C)[C@H](CC[C@@H]4[C@@]5(C)CCCNC(C)(C)[C@@H]5CC[C@]43C)[C@@H]12`, the growth was -1.07% (active).
